Rows were chosen to be rich in hits. Some 1.3% of all compounds tested hit in one or more screens of this group.
HTR5A ag: HTR5A agonism, opioid heterodimer counter-screen; hit rate 0.61% among 340,000; P47898; HTR5A agonist assay, luminescence, cell-based; activation, % at 9.3 µM; in the data active = activation mostly above about 9.5%, no sharp cut-off; inactive = mostly below about 7.6%
Target sequence (P47898 whole entry, looked up): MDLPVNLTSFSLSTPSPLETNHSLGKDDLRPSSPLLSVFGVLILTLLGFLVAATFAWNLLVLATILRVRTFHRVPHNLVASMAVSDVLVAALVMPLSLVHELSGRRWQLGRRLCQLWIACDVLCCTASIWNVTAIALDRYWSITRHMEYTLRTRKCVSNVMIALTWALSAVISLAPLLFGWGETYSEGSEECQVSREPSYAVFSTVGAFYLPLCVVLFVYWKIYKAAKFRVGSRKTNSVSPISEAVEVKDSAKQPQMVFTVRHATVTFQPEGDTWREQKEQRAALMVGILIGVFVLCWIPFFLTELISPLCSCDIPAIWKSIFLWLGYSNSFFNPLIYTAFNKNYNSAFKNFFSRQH
MOR-DOR ag-1: agonists of human mu-delta opioid receptor heterodimerization. AID 504326. activation, % at 9.3 µM. hit rate 0.3% among 340,000. cells, OPRM1-OPRD1 heterodimerization, luminescence; in the data active = activation above about 18%
PvdQ acylase: P. aeruginosa PvdQ acylase inhibition; inhibition, % at 10 µM; AID 488965; purified PvdQ acylase, fluorescence plate reader; hit rate 0.063% among 340,000; in the data active = inhibition above about 30%, passing the limit was not always enough
HTR5A inv ag: inverse agonist of human HTR5A in OPRM1-OPRD1 counter-screen; P47898; HTR5A cell line, luminescence, inverse agonism; inhibition, % at 9.3 µM; hit rate 0.083% among 340,000; AID 504634; in the data active = inhibition mostly above about 23%, no sharp cut-off; inactive = mostly below about 18%
MOR-DOR inv ag-1: inverse agonists of human mu-delta opioid receptor heterodimerization. AID 504357. inhibition, % at 9.3 µM. hit rate 0.21% among 340,000. cell-based MOR-DOR heterodimer luminescence, inverse agonism; in the data active = inhibition above about 22%, passing the limit was not always enough
CR mimetic SO: yeast age-related superoxide inhibition as caloric restriction mimetic | S. cerevisiae aged cells, superoxide DHE fluorescence; active compounds read low | hit rate 0.18% among 330,000 | AID 2690 | superoxide response (% of plate mean), % at 10 µM;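 active = superoxide response under a set limit, about three screen SD below normal, cut at about 65% in these data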;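 also: yeast aged for seven days with compound at 30 °C before DHE staining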
MOR-DOR inv conf: confirmation of human OPRM1-OPRD1 heterodimerization inverse agonists. hit rate 20% among 580. cells expressing OPRM1/OPRD1 heterodimer, luminescence. shares compounds with MOR-DOR inv ag-1. AID 504900. inhibition, % at 9.3 µM; in the data active = inhibition above about 32%
HTR5A inv ctr2: inverse agonist of human HTR5A in OPRM1-OPRD1 counter-screen; shares compounds with MOR-DOR inv ag-1; HTR5A-expressing cells, luminescence, inverse agonism; inhibition, % at 9.3 µM; 580 tested, under 10 active; AID 504914
MOR-DOR inv ag-2: inverse agonist of OPRM1-OPRD1 heterodimerization in HTR5A counter-screen | shares compounds with HTR5A inv ag | inhibition, % at 9.3 µM | AID 504912 | 190 tested, under 10 active | U2OS counter-screen cells, complementation luminescence
HTR5A inv confrm: HTR5A (human) inverse agonism, confirmation; inhibition, % at 9.3 µM; HTR5A-expressing cells, luminescence; 190 tested, under 10 active; shares compounds with HTR5A inv ag
MOR-DOR ag-2: promotes OPRM1-OPRD1 heterodimerization in HTR5A counter-screen; hit rate 13% among 800; U2OS counter-screen cells, complementation luminescence, 3 h; activation, % at 9.3 µM; shares compounds with HTR5A ag; in the data active = activation above about 18%
HTR5A ag conf: confirmation of human HTR5A agonists. shares compounds with HTR5A ag. HTR5A agonist cell assay, luminescence. hit rate 17% among 800. AID 504915. activation, % at 9.3 µM; in the data active = activation above about 17%
A number is an active result; – = inactive; · = no result given. Unless noted, no rule for the calls is given here.

SMILES	HTR5A ag	MOR-DOR ag-1	PvdQ acylase	HTR5A inv ag	MOR-DOR inv ag-1	CR mimetic SO	MOR-DOR inv ag-2	HTR5A inv confrm	others
Nc1nc(-c2ccc3ccccc3c2)cs1	–	–	–	–	–	–	·	·
COCCN(C(=O)c1ccccc1Oc1ccccc1)c1c(N)n(CC(C)C)c(=O)[nH]c1=O	–	–	–	35	–	–	–	–
O=[N+]([O-])c1ccc(/C=N/Nc2ccc3ccccc3c2)o1	–	–	–	28	–	–	–	–
O=C(CN1CCN(S(=O)(=O)c2ccc(F)cc2)CC1)NC1CCCC1	–	–	–	35	–	–	–	–
C/C(=N\Nc1nc(N2CCOCC2)nc(N2CCOCC2)n1)c1cccs1	–	–	–	23	–	–	–	–
CCCNC(=O)C(Cc1ccccc1)NC(=O)c1ccccc1 (stereo unspecified)	–	–	–	–	–	–	·	·
N=C1C=CC(=C(c2ccc(N)cc2)c2ccc(N)cc2)C=C1	–	–	–	31	–	·	–	–
O=C1CN(S(=O)(=O)c2cccc(Cl)c2Cl)CCN1	–	–	–	–	–	·	·	·
C[C@H](CO)N1C[C@H](C)[C@@H](CN(C)Cc2ccc(C(=O)O)cc2)Oc2c(NS(=O)(=O)c3ccc(F)cc3)cccc2C1=O	–	–	–	–	–	–	·	·
O=[N+]([O-])c1ccc(N/N=C/c2cccc(O)c2O)c(S(=O)(=O)N2CCOCC2)c1	–	–	–	48	–	–	–	–
COc1ccccc1NS(=O)(=O)c1cccc(C(=O)N/N=C/c2ccc(C)o2)c1	–	–	–	–	–	–	·	·
CCOC(=O)C1=C(C)N(C)C(=S)NC1c1ccccc1Cl (stereo unspecified)	–	–	–	–	–	–	·	·
Oc1c(C(c2ccccn2)N2CCCCC2)cc(Cl)c2cccnc12 (stereo unspecified)	–	–	–	29	–	–	–	–
CCN(CC(=O)Nc1ccc(OC)cc1)C(=O)c1ccc(N2C(=O)CCC2=O)cc1	–	–	–	–	–	–	·	·
O=C(CCCn1c(=O)[nH]c2cc(Cl)ccc2c1=O)NC1CCCCCCC1	–	–	–	–	–	–	·	·
O=C1C=C(c2ccc(F)c(Cl)c2)C[C@@H](c2ccc(F)cc2)C1	–	–	–	–	–	–	·	·
CC[C@]12c3[nH]c4cc(CCC(=O)N(C)C)ccc4c3CCN1C(=O)[C@@H](CC(=O)NC(C)(C)C)C[C@@H]2C(=O)N1CCN(C(=O)C2CC2)CC1	–	–	–	–	–	–	·	·
O=[N+]([O-])c1ccc(N/N=C/c2ccc(O)c(O)c2O)c(S(=O)(=O)N2CCOCC2)c1	–	–	–	27	–	·	–	–
N#CC(C#N)=NNc1ccc([N+](=O)[O-])cc1	15	–	–	–	31	–	·	·	MOR-DOR inv conf=–;HTR5A inv ctr2=–;MOR-DOR ag-2=–;HTR5A ag conf=–
O=C(O)CCC(=O)Nc1ccccc1C(=O)Nc1ccccc1	–	–	–	–	–	–	·	·
O=[N+]([O-])c1cccc(/C=N/Nc2nc(NCc3ccccc3)nc(N3CCOCC3)n2)c1O	–	–	–	88	–	–	–	–
O=C(NC(c1ccc(Cl)cc1)c1cc(Cl)c2cccnc2c1O)c1cccnc1 (stereo unspecified)	–	–	–	30	–	–	–	–
CCOc1cc(/C=N/NC(=O)c2cccs2)cc([N+](=O)[O-])c1O	–	–	–	25	–	·	55	–
O=C(N/N=C/c1c[nH]c2ccccc12)c1cc(-c2ccccc2)n[nH]1	–	–	–	–	–	–	·	·
CCOc1ccc(CNC23CN4CN(CN(C4)C2)C3)cc1	–	–	–	–	16	–	·	·	MOR-DOR inv conf=–;HTR5A inv ctr2=–
SMILES	HTR5A ag	MOR-DOR ag-1	PvdQ acylase	HTR5A inv ag	MOR-DOR inv ag-1	CR mimetic SO	MOR-DOR inv ag-2	HTR5A inv confrm	others
CCOc1ccc(C=NC23CN4CN(CN(C4)C2)C3)cc1	–	–	–	–	–	–	·	·
CN1C(=O)/C(=C/c2cc3c(cc2Br)OCO3)NC1=S	–	–	–	23	–	–	–	–
O=C(COC(=O)COc1ccc(Cl)cc1)Nc1ncc(Br)s1	–	–	–	–	–	·	·	·
Cc1sc(NC(=O)CS(=O)(=O)c2ccccc2)c(C#N)c1C	–	–	–	41	–	–	–	–
CC(=O)N1CCc2ccccc2C1CC(=O)O (stereo unspecified)	–	–	–	43	–	–	–	–
Cc1cc(C)c(COc2ccc(/C=N/n3c(C)n[nH]c3=S)cc2)c(C)c1	–	–	–	37	–	–	–	–
COc1cccc(C(=O)Nc2ccc(N3CCN(C(=O)c4cccs4)CC3)cc2)c1	–	–	–	33	–	–	–	–
Cc1ccc(-c2nc(CN(C)C3CCOCC3)c(C)o2)s1	–	–	–	–	–	–	·	·
COC(=O)c1cc(S(=O)(=O)NCC2CCN(CCc3cccs3)CC2)cn1C	–	–	–	41	–	–	–	–
CCn1c(-c2ccc(-c3ccccc3)cc2)c[nH]c1=S	–	–	–	33	–	–	–	–
O=C(Cc1ccc(Cl)cc1)c1c[nH]c(C(=O)NCCCN2CCOCC2)c1	–	–	–	–	–	–	·	·
O=C(Cc1ccccc1)NCC(=O)OCC(=O)c1ccc(Cl)cc1	–	–	–	–	–	–	·	·
CCCc1ccc2oc(C(=O)N3CCN(CCC(N)=O)CC3)c(C)c2c1	–	–	–	–	–	–	·	·
O=C1CCC[C@@H]2C[C@@]3(C[C@@H]4CCN1[C@H]24)Nc1cc([N+](=O)[O-])ccc1NC3=NC1CCCCC1	–	–	–	35	–	·	–	–
CCN(CC)S(=O)(=O)c1cccc(C(=O)N/N=C(\C)c2cccs2)c1	–	–	–	–	–	–	·	·
C=CCn1c(SCC(=O)Nc2ccc(F)cc2)nc2cc(C(=O)O)ccc2c1=O	–	–	–	43	–	–	–	–
C/C(=N\Nc1nc(N2CCCCC2)nc(N2CCOCC2)n1)c1ccccc1O	·	·	–	·	·	–	·	·
Cc1ccc(Cl)cc1NC(=O)c1cnn2c1NC(c1ccco1)CC2C(F)(F)F (stereo unspecified)	–	–	–	–	–	–	·	·
COc1cc(/C=N/Nc2ccc([N+](=O)[O-])cc2S(=O)(=O)N2CCOCC2)cc(OC)c1OC	–	–	–	–	–	–	·	·
